This is an account of results in ChEMBL document CHEMBL3433997, “St. Jude Leishmania screening dataset” (2016).

One may read the inhibition as the drop in the measured response relative to a control, in per cent.

Molecules are shown by their SMILES.

What all share (type): functional
Assay [1] deals with Solute carrier family 2, facilitated glucose transporter member 1 (Homo sapiens) (UniProt P11166). Description: ST_JUDE_LEISH: Cytotoxicity at 2uM final concentration against transgenic Leishmania Mexicana promastigotes LmGLUT1 that are glucose transport deficient and complemented with the human glucose transporter GLUT1. Activity is measured by DNA content using SYBR green in vitro.
Solute carrier family 2, facilitated glucose transporter member 1 (Homo sapiens), sequence (P11166 whole entry): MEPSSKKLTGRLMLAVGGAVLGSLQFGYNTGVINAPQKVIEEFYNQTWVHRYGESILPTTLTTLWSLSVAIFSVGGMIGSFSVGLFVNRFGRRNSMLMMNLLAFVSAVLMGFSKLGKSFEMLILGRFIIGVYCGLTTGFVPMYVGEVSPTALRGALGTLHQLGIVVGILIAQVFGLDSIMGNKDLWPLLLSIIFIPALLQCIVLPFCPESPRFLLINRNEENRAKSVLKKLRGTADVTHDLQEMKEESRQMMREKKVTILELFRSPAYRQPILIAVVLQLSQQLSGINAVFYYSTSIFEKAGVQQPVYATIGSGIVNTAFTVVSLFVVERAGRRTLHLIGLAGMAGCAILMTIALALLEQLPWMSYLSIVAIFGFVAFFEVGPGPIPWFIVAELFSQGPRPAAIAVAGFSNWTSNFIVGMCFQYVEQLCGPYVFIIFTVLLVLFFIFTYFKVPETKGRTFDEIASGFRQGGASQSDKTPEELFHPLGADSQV

Assay [2] concerns the target Hexose transporter 1 (Plasmodium falciparum) (UniProt O97467). Description: ST_JUDE_LEISH: Cytotoxicity at 2uM final concentration against transgenic Leishmania Mexicana promastigotes LmPfHT that are glucose transport deficient and complemented with the Plasmodium falciparum hexose transporter. Activity is measured by DNA content using SYBR green in vitro.
The target of assay [3] is Glucose transporter (Leishmania mexicana) (UniProt O61059). Description: ST_JUDE_LEISH: Cytotoxicity at 2uM final concentration against transgenic Leishmania Mexicana promastigotes LmGT2 that are glucose transport deficient and complemented with the L. Mexicana glucose transporter 2. Activity is measured by DNA content using SYBR green in vitro.

Take `COc1cc(C(F)(F)F)nc2c(CNCCCNc3cc(=O)c4ccccc4[nH]3)scc12`: the inhibition in assay [1] is 0.84%; in assay [2], 0.13%; in assay [3] it was 0.55%.

Turning to `COc1ccc(CNc2nccc3ccc(-c4ccc5nccn5c4)cc23)cc1`, the figures for the inhibition in assay [1], in assay [2] and in assay [3] were 1.79%, 0.03% and -1.93%, respectively.

As for `COc1ccc(CCN2CCC(Nc3nc4ccccc4n3CCc3ccc(OC)cc3)CC2)cc1`, the inhibition in assay [1] was 4.38%; in assay [2] it was -1.39%; in assay [3], 12.5%.

For `CN1CCC(C(=O)Nc2ccc(-c3cccc(-c4nc5cc(F)ccc5[nH]4)c3)cc2)CC1`, the inhibition in assay [1] came out at 8.95%; in assay [2] it was 9.27%; in assay [3] it was 8.51%.

Regarding `CCCC(CNC(=O)c1cc2c(Cl)cc(Cl)cc2[nH]1)CNc1cc(=O)c2ccccc2[nH]1` (stereo unspecified), the figures for the inhibition in assay [1], in assay [2] and in assay [3] were 1.99%, 2.64% and 2.5%, respectively.

For the compound `c1ccc2[nH]c(-c3ccc(-c4ccc(CN5CCCCC5)cc4)s3)nc2c1`, the inhibition is 0.97% in assay [1], 0.62% in assay [2] and -0.34% in assay [3].

On to `O=C(/C=C/c1ccc(Cl)c(Cl)c1)NCCCCCCN1CCN(C(=O)Nc2ccc(Cl)c(C(F)(F)F)c2)CC1`, for which the inhibition in assay [1] is 4.18%; in assay [2], 4.06%; in assay [3], -1.95%.

For `O=C1OC(c2cc3ccccc3n2S(=O)(=O)c2ccccc2)(c2cc3ccccc3n2S(=O)(=O)c2ccccc2)c2ccccc21`, the results for the inhibition in assay [1], in assay [2] and in assay [3] were 1.65%, 1.8% and 2.01%, respectively.

Take `Cc1ccccc1C1CCN(C2CCC(NC(=O)c3ccc(-c4cccc(C(F)(F)F)c4)o3)CC2)CC1` (stereo unspecified): the inhibition in assay [1] came to 5.47%; in assay [2], 2.19%; in assay [3] it was 3.24%.

With `CC1CCCCC1N(C)C1CCN(CCCNC(=O)C=Cc2cccc(C(F)(F)F)c2)CC1` (stereo unspecified), the inhibition is 4.22% in assay [1], 2.29% in assay [2] and 1.79% in assay [3].

In the case of `CCNC(=O)c1ccc(-n2nc(C)cc2-c2ccccc2)cc1`, the inhibition is 2.66% in assay [1], 3.31% in assay [2] and -0.67% in assay [3].

For the compound `CNC(=O)COc1ccc(Nc2nnc(-c3ccc(C)c(S(=O)(=O)NCC4CCCO4)c3)c3ccccc23)cc1` (stereo unspecified), the inhibition in assay [1] is 1.3%; in assay [2], 0.12%; in assay [3], -0.43%.
